{
  "source": "paper PMC10313831",
  "about": "“ssDNA accessibility of Rad51 is regulated by orchestrating multiple RPA dynamics”",
  "data": [
    {"molecular_target": "RPA (Rfa1-Rfa2-Rfa3) (Saccharomyces cerevisiae, UniProt P22336;P26754;P26755 1-621;1-273;1-122)", "sequence (P22336 whole entry, chain 1 of 3)": "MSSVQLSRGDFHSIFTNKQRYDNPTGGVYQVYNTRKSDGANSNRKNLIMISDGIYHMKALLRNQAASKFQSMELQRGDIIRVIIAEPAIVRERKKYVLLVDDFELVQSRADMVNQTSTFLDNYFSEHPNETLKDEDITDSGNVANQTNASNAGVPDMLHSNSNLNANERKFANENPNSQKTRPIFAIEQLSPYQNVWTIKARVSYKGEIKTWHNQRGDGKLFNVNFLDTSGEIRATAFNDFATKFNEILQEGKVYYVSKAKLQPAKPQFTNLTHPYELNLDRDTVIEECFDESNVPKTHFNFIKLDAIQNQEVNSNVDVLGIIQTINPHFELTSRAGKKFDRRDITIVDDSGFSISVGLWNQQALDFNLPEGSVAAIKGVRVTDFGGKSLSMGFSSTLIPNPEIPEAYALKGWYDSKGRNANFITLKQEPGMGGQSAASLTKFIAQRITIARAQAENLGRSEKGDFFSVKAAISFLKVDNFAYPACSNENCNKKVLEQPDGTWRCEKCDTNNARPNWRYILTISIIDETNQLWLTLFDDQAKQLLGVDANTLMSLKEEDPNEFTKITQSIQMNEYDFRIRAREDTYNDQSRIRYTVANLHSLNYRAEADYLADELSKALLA", "sequence (P26754 whole entry, chain 2 of 3)": "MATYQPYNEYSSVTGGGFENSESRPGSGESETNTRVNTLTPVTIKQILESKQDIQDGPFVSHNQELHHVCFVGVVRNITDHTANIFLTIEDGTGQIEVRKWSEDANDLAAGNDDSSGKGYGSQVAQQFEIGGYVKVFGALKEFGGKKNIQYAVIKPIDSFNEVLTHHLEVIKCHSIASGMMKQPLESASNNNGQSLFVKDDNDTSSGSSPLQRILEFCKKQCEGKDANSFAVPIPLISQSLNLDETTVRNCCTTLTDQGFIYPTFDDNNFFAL", "sequence (P26755 whole entry, chain 3 of 3)": "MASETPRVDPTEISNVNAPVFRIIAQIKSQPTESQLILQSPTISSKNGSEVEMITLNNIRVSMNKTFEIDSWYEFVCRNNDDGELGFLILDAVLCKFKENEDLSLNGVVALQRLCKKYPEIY", "experiment": "EMSA; 10 nM RPA, 150 mM KCl; 20 mM Tris-HCl pH 7.5, 150 mM KCl (15 mM in Supp. Fig. 1b), 1 mM DTT, 100 ug/mL BSA, 5 nM ssDNA, 30 C 10 min; 4% native gel in 0.2x TBE; high values mean tight binding", "details": "protein: recombinant; copies: 1;1;1; label: 5'-32P; ssDNA", "units": {"binding signal": "% bound"}, "values": [
      {"sequence": "TTTTTTTTTTTTTTTTTT", "binding signal": 39.7},
      {"sequence": "TTTTTTTTTTTTTT", "binding signal": "3.33 ± 2.59"},
      {"sequence": "TTTTTTTTTT", "binding signal": 1.24}
    ]}
  ]
}
